Experimental data taken from PubChem BioAssay (Tox21).
Values without a mark were called inactive. Activity calls are given as the source filed them. Calls follow the shape of the dose curve; as a rule, active = well fitted curve in the direction sought with a large enough effect in the repeat runs; inconclusive = weak or mixed curves; inactive = flat fitted curve, though single readings scatter.

experiment: qHTS assay to test for compound auto fluorescence at 535 nm (green) in HepG2 cells (AID 720675); details: green autofluorescence 485/535 nm, 1 h; series mostly up to 91.3 µM; fluorescence, % of fluorescein control: at the top concentration
Source text: National Center for Advancing Translational Sciences [NCATS]
NIH Chemical Genomics Center [NCGC]
U.S. Environmental Protection Agency [EPA]
National Institutes of Environmental Health Sciences [NIEHS]
National Toxicology Program [NTP]
U.S. Food and Drug Administration [FDA]
Compound auto fluorescence often interferes with screening of the compound library against various biological targets and signaling pathways. Some of these compounds may have fluorophoric properties. Such properties may interfere with the assay outputs resulting in false positives and/or negatives. To decrease such complications and ensure the compound activities are relevant in terms of biological response, the Tox21 10K compound library was screened for auto fluorescence.
From the fluorophores used as reporter signals in our screening assays, the auto fluorescence equivalencies of compounds against three fluorophores have been evaluated: Triamterene, Fluorescein and Rose Bengal sodium for blue, green and red fluorescence, respectively. The fluorescence intensities were measured using Excitation/Emission wavelengths at 405/460nm, 485/535nm and 540/590nm for blue, green and red labels, respectively. This assay includes the green fluorescence data.
Tox21 Assay Protocol Summary:
2,000 HepG2 cells in 5 uL of culture medium (MEM containing 10% FBS) per well were dispensed into black wall/clear bottom 1536-well plates using a Multidrop Combi Dispenser (ThermoFisher Scientific, Waltham, MA). The assay plates were incubated overnight at 37 C to allow cell attachment to the well bottom, followed by the transfer of 23 nL compound or DMSO vehicle by a pintool work station (Kalypsys , San Diego, CA). After the assay plates were incubated for 1 hr at 37 C and 5% CO2, fluorescence intensities in the assay plates were measured by an Envision (PerkinElmer, Shelton, CT) plate reader using three labels for measuring blue, green and red fluorescence at […] 460, 535 and 590 nm respectively.
% is scaled to controls: 0 for no effect and ±100 for the full control effect.

Structure (SMILES) | fluorescence, % of fluorescein control | outcome
Oc1ccc2c(c1)Cc1ccccc1-2 | 0.016% | –
CC(=O)OCC(C)C | -0.0206% | –
O=C1OC(=O)c2c(Br)c(Br)c(Br)c(Br)c21 | 0.0258% | –
CCC(CO)(CO)[N+](=O)[O-] | 0.0326% | –
CCCCCCC(O)CCCCCCCCCCC(=O)OC (stereo not given) | 0.0329% | –
Cc1cccc2sc(N)nc12 | -0.0715% [at 95.7 µM] | –
C=CC(=O)O | – | inactive
FC(F)(F)C(F)(F)C(F)(F)C(F)(F)CCI | 0.0034% [at 46 µM] | –
Nc1ccc(NC(=O)c2ccc(N)cc2)cc1 | -0.0679% | –
C=C(C)C(=O)OCCC(F)(F)C(F)(F)C(F)(F)C(F)(F)C(F)(F)C(F)(F)F | 0% | –
C=CCOC(=O)COCCC(C)C | -0.0706% | –
CC(=O)OCCC1CCCCC1 | -0.129% | –
CN(C)CC/C=C1\c2ccccc2Sc2ccc(Cl)cc21 | 0.0059% [at 46 µM] | –
CC(C)N(C)C | -0.0025% | –
CCCCOC(=O)CCCCC(=O)OCCCC | -0.0067% | –
CCCCC[C@H](O)/C=C/[C@H]1[C@H](O)CC(=O)[C@@H]1C/C=C\CCCC(=O)O | -0.127% [at 46 µM] | –
CC(C)COC(=O)c1ccc(O)cc1 | 0.182% | –
CCCCCCCCCCCCCC(=O)OCC(O)CO (stereo not given) | -0.0344% | –
CCCCCCCCCCCCCOS(=O)(=O)O | -0.0062% | –
O=[N+]([O-])C1(Br)COCOC1 | -0.0222% | –

Structure (SMILES) | fluorescence, % of fluorescein control | outcome
Cc1ccc(Nc2c(F)cccc2Cl)c(CC(=O)O)c1 | -0.026% [at 46 µM] | –
CCCCCCCCCCCCCCCC(=O)OCC | 0.0896% | –
CC1C(C)(C)C2=C(C(=O)CCC2)C1(C)C (stereo not given) | -0.0714% | –
CC(C)CC(O)CC(C)C | 0.0223% | –
NC(=O)CCCCC(N)=O | 0.0056% | –
CCCCCCCCCCCSCC(=O)O | -0.0069% | –
Nc1ccc(S(=O)(=O)NCc2ccccc2)cc1 | -0.0828% [at 46 µM] | –
CC(C)c1ccc(C#N)cc1 | -0.0764% | –
CC(O)Cn1cnc2c1c(=O)n(C)c(=O)n2C (stereo not given) | 0.0515% [at 18.6 µM] | –
CC(=O)OC(C)C[N+](C)(C)C (stereo not given) | 0.0253% [at 18.6 µM] | –
CC(CCc1ccc(O)cc1)NCCc1ccc(O)c(O)c1 (stereo not given) | -0.0294% [at 46 µM] | –
C1=CCC2CC=CC2C1 (stereo not given) | -0.102% | –
CC(=O)OCC1=C(C(=O)O)N2C(=O)[C@@H](NC(=O)CSc3ccncc3)[C@H]2SC1 | -0.0326% [at 46 µM] | –
CC(C)C1CCC(C(=O)N[C@H](Cc2ccccc2)C(=O)O)CC1 (stereo not given in full) | 0.0664% [at 46 µM] | –
Cc1cc(CCC(=O)OCCOCCOCCOC(=O)CCc2cc(C)c(O)c(C(C)(C)C)c2)cc(C(C)(C)C)c1O | 0.0121% | –
CC1=CC[C@@H]2C[C@H]1C2(C)C | 0.0991% [at 18.6 µM] | –
CCOCCC(=O)OCC | 0.0136% [at 95.7 µM] | –
CC(C)C(O)C(C)(C)CO (stereo not given) | 0.052% [at 95.7 µM] | –
O=C(O)CCCc1c[nH]c2ccccc12 | 0.0275% | –
O=C(CCS)OCC(COC(=O)CCS)(COC(=O)CCS)COC(=O)CCS | -0.235% | –
